KB-3-1 tox: qHTS assay for MDR1-selective chemotherapeutics: Primary screen using the parental adenocarcinoma cell KB-3-1; AID 1347075, 2019; actives 1.4% (n = 400,000); Potency, µM (series often up to 46.1 µM), hits mostly cytotoxic; KB-3-1 viability, CellTiter-Glo ATP luminescence, 72 h; further: on the % scale 0 is the no-effect control and ±100 the full control effect; nearly all actives have a fitted effect of over 60% in size
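Parental KB-3-1 viability, qHTS format: 72 h compound exposure, 37 °C; CellTiter-Glo; media-only wells and DMSO plates as controls; concentration-effect fits on corrected data.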
SW480 rereplic: A quantitative high throughput screen for small molecules that induce DNA re-replication in SW480 colon adenocarcinoma cells | SW480 DNA re-replication, Hoechst DNA content imaging, 48 h | Potency, µM (series often up to 46.1 µM), for inactives: at the top dose re-replication activation, most hits filed as activators | actives 1.8% (n = 340,000); further: % of control where 0% means no effect; nearly all actives have a fitted effect of over 55% in size
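Readout is total intensity of Hoechst-stained nuclei, excited at 405 nm and collected at 500-530 nm. Compound treatment lasted 48 hr at 37 C in 5% CO2 before staining.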
KB-V1 MDR tox: qHTS assay for MDR1-selective chemotherapeutics: Primary screen using the drug-selected MDR subline cells KB-V1. actives 3.4% (n = 400,000). Potency, µM (series often up to 46.1 µM), usual class: cytotoxic. AID 1347076, 2019. KB-V1 MDR cells viability, CellTiter-Glo, 72 h; further: on the % scale 0 is the no-effect control and ±100 the full control effect; nearly all actives have a fitted effect of over 60% in size
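Luminescent ATP read-out (CellTiter-Glo, 10 min) measures survival of drug-selected KB-V1 MDR cells after 72 h, 37 degrees C compound exposure. Medium: phenol-red-free DMEM, 10% FBS. Values from fitted concentration-response curves.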
PINK1 modulator: A Quantitative High throughput Screen to Identify Chemical Modulators of PINK1 Expression | Potency, µM (top dose mostly 76.6 µM), without a hit: at the highest dose activation (PINK1 increase), hits mostly activators | actives 0.2% (n = 410,000) | AID 624263, 2012 | PINK1 immunofluorescence, high-content cytometry, 24 h; active means well fitted activation curve with a large enough effect; inconclusive means small, poorly fitted or top-dose-only effect; cell line not stated here; further: % of control where 0% means no effect; nearly all actives have a fitted effect of over 65% in size
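Compound titrations (5 concentrations, 24 h) on a stable cell line; DMSO and CCCP controls. Endpoint: fixed-cell PINK1 immunofluorescence with mitochondrial, cell and nuclear markers, scanned by microplate cytometer.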
PTAP TSG101 blk: qHTS Assay for Iinhibitors of HIV-1 Budding by Blocking the Interaction of PTAP/TSG101. Potency, µM (top dose mostly 115 µM), inactives show top-dose activity change, negative = inhibition, usual class: inhibitors. 340,000 tested, under 10 active. Tumor susceptibility gene 101 protein (Homo sapiens), Q99816. Fluorescence polarization, FITC-PTAP peptide / Tsg101 binding. AID 493005, 2010; active means well fitted inhibition curve with a large enough effect in the main read-out, with a control signal flat, not every such curve was filed as active; inconclusive means small, poorly fitted or top-dose-only effect, or effect the other way, or a change in a side signal; inactive means no such curve, though single readings can be large or run the other way; further: % of control where 0% means no effect
Target sequence (Q99816 whole entry, looked up): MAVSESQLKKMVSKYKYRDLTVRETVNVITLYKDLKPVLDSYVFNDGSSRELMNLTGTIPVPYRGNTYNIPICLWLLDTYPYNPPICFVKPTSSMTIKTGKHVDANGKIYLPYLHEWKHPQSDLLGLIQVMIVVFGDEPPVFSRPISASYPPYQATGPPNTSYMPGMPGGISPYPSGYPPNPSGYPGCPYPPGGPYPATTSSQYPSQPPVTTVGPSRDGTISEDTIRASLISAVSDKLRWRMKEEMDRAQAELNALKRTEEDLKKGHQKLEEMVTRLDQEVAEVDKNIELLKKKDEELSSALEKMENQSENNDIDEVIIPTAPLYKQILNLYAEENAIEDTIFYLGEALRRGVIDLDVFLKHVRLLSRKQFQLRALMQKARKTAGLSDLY
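Fluorescence polarization binding of Tsg101 binding domain (10 uM final) to FITC-labeled PTAP peptide (50 nM final) in HEPES pH 7.5 buffer with NaCl, Tween 20, EDTA, TCEP. Compounds added before peptide; binding 20 min at RT.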
MCF10A rereplic: A quantitative high throughput screen for small molecules that induce DNA re-replication in MCF 10a normal breast cells; actives 2.9% (n = 350,000); MCF 10A DNA re-replication, Hoechst nuclear intensity, 48 h; Potency, µM (highest dose often 46.1 µM), for the others: at the highest dose activity, positive = re-replication, actives largely listed as activators; AID 624296, 2012; further: % of control where 0% means no effect; nearly all actives have a fitted effect of over 50% in size
An asterisk follows results filed as active; i = inactive; ? = inconclusive; . = not tested or not shown; ! = not active in a repeat; [ ] = remark or other dose. The list is not random: actives were taken first. Their share in the collection is about 6.8%. Unless noted, the call rests on the fitted dose curve; in most records, active means well fitted curve in the direction sought with a large enough effect; inconclusive means small, poorly fitted or top-dose-only effect, or another doubt; inactive means no such curve, though single readings can be large; an effect the other way counts as inactive or inconclusive. Potency means the concentration at half of the fitted maximal effect.

SMILES	KB-3-1 tox	SW480 rereplic	KB-V1 MDR tox	PINK1 modulator	PTAP TSG101 blk	MCF10A rereplic
O=c1c2ccccc2ncn1-c1ccc(Cl)cc1Cl	i	-12%	i	1%	-1%	-1%
Cc1c(NC(=O)COC(=O)C(c2ccc(Cl)cc2)C(C)C)c(=O)n(-c2ccccc2)n1C (stereo not drawn)	?	4%	8.2µM*	-3%	1%	4%
C/C(=N\NC(=O)C(=O)Nc1cc(Cl)ccc1Cl)c1ccncc1	i	-3%	i	0%	-3%	16%
CS(=O)(=O)Nc1cccc(-c2ccc3ncnc(NCCN4CCOCC4)c3c2)c1	.	.	.	0%	.	.
c1ccc2nc(N3CCN(Cc4ccc5c(c4)OCO5)CC3)cnc2c1	i	?	?	0%	0%	?
COc1ccc(NC(=O)CCN2CCN(S(=O)(=O)c3cc(Cl)ccc3Cl)CC2)cc1	i	12%	i	.	-10%	-25%
CC(C)[C@H](NC(=O)OC(C)(C)C)c1nnc(S(=O)(=O)Cc2c(F)cccc2Cl)o1	i	20%	?	6.3µM*	-11%	9.2µM*
COCCNC(=S)NN=C1CCCCC1	i	18µM*	i	0%	-2%	3%
COc1ccc2c(c1)C(=O)[C@H](O)[C@@H](c1ccc(OC)c(Br)c1)O2	i	4.1µM*	i	?	-9%	?
O=C(C[n+]1ccccc1)c1ccc(NC(=O)c2ccccc2)cc1	i	7%	i	1%	2%	27%
Cc1nc2c(c3c1[nH]c1ccccc13)C(=O)CC(C)(C)C2	i	?	i	-2%	-2%	23µM*
C=CCn1cc(/C=C2\SC(N3CCOCC3)=NC2=O)c2ccccc21	i	-2%	i	-1%	-3%	4%
CC(C)(C)NC[C@@H](O)COc1ccccc1C1CCCC1	.	0%[20.6 µM]	.	.	.	2%[20.6 µM]
O=C(CCn1cnc2onc(-c3ccc(F)cc3)c2c1=O)N1CCN(c2cccc(Cl)c2)CC1	i	.	i	1%	.	.
COc1ccc(NC(=O)c2ccc3nc(CCc4ccccc4)oc3c2)cc1	i	.	i	0%	.	.
COc1cc2nc(N3CCCN(C)CC3)nc(NC3CCOCC3)c2cc1OC	.	.	.	0%	.	.
N#CCC(=O)N/N=C\c1ccccc1OC/C=C/c1ccccc1	i	16µM*	i	7%	3%	183%
Cc1ccc(C(O)c2nccn2C)o1 (stereo not drawn)	i	10%	i	1%[38.3 µM]	-9%	5.8µM*
COc1ccc(Br)cc1CNC(=O)Cn1nc(C)n2c(cc3cc(F)ccc32)c1=O	i	.	i	3%	.	.
CCN(CC)c1ccc2cc(C(N)=O)c(=O)oc2c1	i	?	i	.	6%	14%
COc1cc(CCC(=O)OCC(=O)Nc2sccc2C(N)=O)cc(OC)c1OC	i	16µM*	i	-3%	-7%	-20%
COC(=O)c1ccccc1NC(=O)c1ccc2c(c1)CCN2S(C)(=O)=O	i	.	i	0%	.	.
COC(=O)c1cn(NC(=O)C2CCC(C)CC2)c(=O)c2ccccc12 (stereo not drawn)	i	-3%	i	-1%	-5%	1%
CCCC[C@H](O)c1ccccc1	.	0%	.	.	.	3%
N=C1S/C(=C\c2ccc(-c3cccc(Cl)c3)o2)C(=O)N1c1nccs1	7.3µM*	?	?	9%	0%	?
SMILES	KB-3-1 tox	SW480 rereplic	KB-V1 MDR tox	PINK1 modulator	PTAP TSG101 blk	MCF10A rereplic
CN(CCC#N)C(=O)COC(=O)c1c2c(nc3ccccc13)/C(=C/c1ccco1)CC2	i	12µM*	?	2%	-5%	?
Cc1cc(C)c(S(=O)(=O)/N=C2\C=CC(=O)C(Cl)=C2)c(C)c1	i	3%	i	3%[38.3 µM]	-6%	13µM*
Cc1cc(C)c2nc(NNC(=O)c3ccc(S(=O)(=O)N4CC(C)CC(C)C4)cc3)sc2c1 (stereo not drawn)	i	?	i	11%	-4%	?
COc1ccc(C(=O)N2CCCC(c3nc(-c4ccc(OC)c(OC)c4)no3)C2)c(OC)c1 (stereo not drawn)	i	4%	4.1µM*	1%	-4%	10%
CCCCOc1ccc(S(=O)(=O)NCc2csc(C)n2)cc1	18µM*	-5%	?	4%[38.3 µM]	-11%	-2%
O=C(C1=C(O)C(=O)N(c2nc3ccc(Cl)cc3s2)C1c1ccco1)c1ccco1 (stereo not drawn)	i	-1%	?	-1%	-1%	13µM*
CC1=Nc2cc(C(=O)NCCCN3CCOCC3)ccc2Sc2c(C)ccc(C)c21	?	16µM*	?	4%	-6%	?
Cc1cccc(OCCCc2c(C)n[nH]c2C)c1	?	1%	18µM*	-1%[38.3 µM]	-5%	?
Cc1nn2c(NCc3ccccn3)cc(C(C)C)nc2c1-c1ccccc1	i	?	?	?	-4%	?
C/C(=N\NC(=O)c1cc(C)nc2ccccc12)c1ccco1	i	-7%	i	7%	0%	1%
CCNc1nc(NCC)nc(N/N=C/c2ccc([N+](=O)[O-])o2)n1	?	?	21µM*	9%	0%	10%
COc1ccc(OC)c(Nc2cc(C)nc3ccc(C)cc23)c1	7.3µM*	18µM*	5.2µM*	7%	-2%	?
Cc1nn(C(C)C(=O)NC2CCCCC2)c(=O)c2c1sc1ccccc12 (stereo not drawn)	i	.	i	0%	.	.
COc1ccc(N2CCN(CCS(=O)(=O)c3cc(Cl)ccc3Cl)CC2)cc1	i	7.3µM*	i	0%	-5%	5.8µM*
COc1ccc(/C=C2\Oc3cc(OC(=O)N4CCOCC4)ccc3C2=O)cc1	i	-18%	i	13%	0%	6%
COc1ccc(NC(=O)CN2c3cccc4cccc(c34)S2(=O)=O)cc1	i	9%	i	0%	2%	0%
COc1ccc(SC[C@H](C)CN2CC[C@H](NC(=O)OCc3ccccc3)CCC2=O)cc1	15µM*!	0%	12µM*!	1%	-4%	?
COc1ccc(C)cc1-n1nnnc1SCc1csc(C)n1	i	1%	i	-4%	1%	2%

Screening data from PubChem BioAssay.
